Assay results taken from the supplement of paper PMC8975748.

Key:
[1] = tested on: Saccharomyces cerevisiae BY4741 SeMeCo community; experiment: z-score of prototroph abundance vs DMSO median; higher = larger share of this subpopulation than in DMSO controls; details: 10 µM; 24 h; SM minimal medium; subpopulation (auxotrophy): Prototroph
Outline: (§1)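 A Saccharomyces cerevisiae BY4741 community carried four plasmids, each restoring one auxotrophy and encoding a distinct fluorescent protein. It was pre-grown overnight to OD600 1.0, diluted to 0.3, and 70 µl was added to 384-well plates acoustically predosed with library drugs (10 µM final), then grown 24 h in minimal SM medium. Cells were paraformaldehyde-fixed and imaged by automated confocal microscopy, with single-auxotroph fluorescent strains setting thresholds and autofluorescence correction. Each subpopulation's abundance was scored as a z-score against the vehicle-well median.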

[2] = tested on: Saccharomyces cerevisiae BY4741 SeMeCo community; experiment: z-score of subpopulation abundance vs DMSO median, subpopulation auxotrophic for M; higher = larger share of this subpopulation than in DMSO controls; details: 10 µM; 24 h; SM minimal medium; subpopulation (auxotrophy): M
Outline: as §1

[3] = tested on: Saccharomyces cerevisiae BY4741 SeMeCo community; experiment: z-score of subpopulation abundance vs DMSO median, subpopulation auxotrophic for L; higher = larger share of this subpopulation than in DMSO controls; details: 10 µM; 24 h; SM minimal medium; subpopulation (auxotrophy): L
Outline: as §1

[4] = tested on: Saccharomyces cerevisiae BY4741 SeMeCo community; experiment: z-score of subpopulation abundance vs DMSO median, subpopulation auxotrophic for U; higher = larger share of this subpopulation than in DMSO controls; details: 10 µM; 24 h; SM minimal medium; subpopulation (auxotrophy): U
Outline: as §1

[5] = tested on: Saccharomyces cerevisiae BY4741 SeMeCo community; experiment: z-score of subpopulation abundance vs DMSO median, subpopulation auxotrophic for LU; higher = larger share of this subpopulation than in DMSO controls; details: 10 µM; 24 h; SM minimal medium; subpopulation (auxotrophy): LU
Outline: as §1

[6] = tested on: Saccharomyces cerevisiae BY4741 SeMeCo community; experiment: z-score of subpopulation abundance vs DMSO median, subpopulation auxotrophic for LM; higher = larger share of this subpopulation than in DMSO controls; details: 10 µM; 24 h; SM minimal medium; subpopulation (auxotrophy): LM
Outline: as §1

[7] = tested on: Saccharomyces cerevisiae BY4741 SeMeCo community; experiment: z-score of subpopulation abundance vs DMSO median, subpopulation auxotrophic for HM; higher = larger share of this subpopulation than in DMSO controls; details: 10 µM; 24 h; SM minimal medium; subpopulation (auxotrophy): HM
Outline: as §1

[8] = tested on: Saccharomyces cerevisiae BY4741 SeMeCo community; experiment: z-score of subpopulation abundance vs DMSO median, subpopulation auxotrophic for HU; higher = larger share of this subpopulation than in DMSO controls; details: 10 µM; 24 h; SM minimal medium; subpopulation (auxotrophy): HU
Outline: as §1

[9] = tested on: Saccharomyces cerevisiae BY4741 SeMeCo community; experiment: z-score of subpopulation abundance vs DMSO median, subpopulation auxotrophic for UM; higher = larger share of this subpopulation than in DMSO controls; details: 10 µM; 24 h; SM minimal medium; subpopulation (auxotrophy): UM
Outline: as §1

[10] = tested on: Saccharomyces cerevisiae BY4741 SeMeCo community; experiment: z-score of subpopulation abundance vs DMSO median, subpopulation auxotrophic for HL; higher = larger share of this subpopulation than in DMSO controls; details: 10 µM; 24 h; SM minimal medium; subpopulation (auxotrophy): HL
Outline: as §1

[11] = tested on: Saccharomyces cerevisiae BY4741 SeMeCo community; experiment: z-score of subpopulation abundance vs DMSO median, subpopulation auxotrophic for HLU; higher = larger share of this subpopulation than in DMSO controls; details: 10 µM; 24 h; SM minimal medium; subpopulation (auxotrophy): HLU
Outline: as §1

[12] = tested on: Saccharomyces cerevisiae BY4741 SeMeCo community; experiment: z-score of subpopulation abundance vs DMSO median, subpopulation auxotrophic for HLM; higher = larger share of this subpopulation than in DMSO controls; details: 10 µM; 24 h; SM minimal medium; subpopulation (auxotrophy): HLM
Outline: as §1

[13] = tested on: Saccharomyces cerevisiae BY4741 SeMeCo community; experiment: z-score of subpopulation abundance vs DMSO median, subpopulation auxotrophic for HUM; higher = larger share of this subpopulation than in DMSO controls; details: 10 µM; 24 h; SM minimal medium; subpopulation (auxotrophy): HUM
Outline: as §1

[14] = tested on: Saccharomyces cerevisiae BY4741 SeMeCo community; experiment: z-score of subpopulation abundance vs DMSO median, subpopulation auxotrophic for LUM; higher = larger share of this subpopulation than in DMSO controls; details: 10 µM; 24 h; SM minimal medium; subpopulation (auxotrophy): LUM
Outline: as §1

[15] = tested on: Saccharomyces cerevisiae BY4741 SeMeCo community; experiment: z-score of subpopulation abundance vs DMSO median, subpopulation auxotrophic for HLUM; higher = larger share of this subpopulation than in DMSO controls; details: 10 µM; 24 h; SM minimal medium; subpopulation (auxotrophy): HLUM
Outline: as §1

[16] = tested on: Saccharomyces cerevisiae BY4741 SeMeCo community; experiment: z-score of subpopulation abundance vs DMSO median, subpopulation auxotrophic for H; higher = larger share of this subpopulation than in DMSO controls; details: 10 µM; 24 h; SM minimal medium; subpopulation (auxotrophy): H
Outline: as §1

Compound | z-score of prototroph abundance [1] | z-score of subpopulation abundance [2] | z-score of subpopulation abundance [3] | z-score of subpopulation abundance [4] | z-score of subpopulation abundance [5] | z-score of subpopulation abundance [6] | z-score of subpopulation abundance [7] | z-score of subpopulation abundance [8] | z-score of subpopulation abundance [9] | z-score of subpopulation abundance [10] | z-score of subpopulation abundance [11] | z-score of subpopulation abundance [12] | z-score of subpopulation abundance [13] | z-score of subpopulation abundance [14] | z-score of subpopulation abundance [15] | z-score of subpopulation abundance [16]
CCN(CC)CCOC(=O)c1ccc(N)cc1 [Procaine] | 0.34 | -1.12 | -0.42 | 1.32 | 0.48 | -0.46 | -0.99 | 0.81 | 0.14 | -0.79 | -1.15 | -1.03 | 0.39 | 0.13 | -0.71 | 
Cc1c(S(=O)(=O)O)oc2c1C(=O)C(=O)c1c-2ccc2c1CCCC2(C)C [Tanshinone IIA sulfonate (sodium)] | -0.48 | 1.72 | 0.5 | -1.39 | -0.91 | -0.11 | -0.31 | -2.62 | 1.77 | 4.28 | -0.84 | 3.71 | 0.71 | 1.3 | 1.74 | 1.42
C=CC(C)(O)CCC=C(C)C (stereo not drawn) [Linalool] | -0.57 | 0.32 | -0.24 | 1.02 | 0.53 | -0.19 | -0.25 | 0.69 | 0.7 | -0.47 | -0.06 | -0.24 | -0.24 | -0.39 | -0.32 | 
CCOC(=O)C1=C(C)NC(C)=C(C(=O)OC)C1c1cccc([N+](=O)[O-])c1 (stereo not drawn) [Nitrendipine] | 0.18 | -0.21 | -1.96 | 1.29 | -0.48 | -1.23 | -0.08 | 1.51 | 0.62 | -0.8 | -0.48 | -0.87 | 0.52 | -1.36 | -1.04 | -0.06
Cc1cnc(NC(=O)C2=C(O)c3ccccc3S(=O)(=O)N2C)s1 [Meloxicam] | 1.47 | -0.52 | -0.61 | -0.19 | -0.98 | -0.94 | -0.89 | -0.61 | -0.26 | -0.41 | -1.26 | -1.09 | -0.88 | -1.43 | -0.98 | -0.59
CC(C(=O)O)c1ccc2c(c1)[nH]c1ccc(Cl)cc12 (stereo not drawn) [Carprofen] | 3.42 | -2.06 | -0.33 | -3.82 | -3.11 | -1.27 | -2.19 | -2.04 | -4.96 | 1.64 | -0.81 | 0.84 | -2.82 | -1.52 | 0.18 | 3.31
O=C(O)C1=C(CSc2nnnn2CS(=O)(=O)O)CS[C@@H]2[C@H](NC(=O)[C@H](O)c3ccccc3)C(=O)N12 [Cefonicid sodium] | 0.12 | -0.38 | -0.08 | 0.61 | 0.98 | -0.87 | -0.77 | 0.75 | 0.3 | 0.41 | 0.39 | 0.46 | -0.26 | -0.25 | 0.08 | 0.28
CC(=O)[C@H]1CC[C@H]2[C@@H]3CC=C4C[C@@H](O)CC[C@]4(C)[C@H]3CC[C@]12C [Pregnenolone] | 0.29 | -0.05 | 1.12 | -0.89 | -0.42 | 0.32 | -0.44 | -0.76 | -0.48 | 0.47 | -0.1 | 0.71 | -0.94 | -0.02 | 0.21 | 
CC(Cc1ccc(O)c(O)c1)C(C)Cc1ccc(O)c(O)c1 (stereo not drawn) [Nordihydroguaiaretic acid (NDGA)] | 0.67 | -0.1 | 0.06 |  | -0.29 | 0.02 | -0.39 | -0.76 | -0.5 | -0.39 | 0.33 | -0.39 | -0.77 |  | -0.44 | -1.01
CC1(C)CC[C@]2(C(=O)O)CC[C@]3(C)C(=CC[C@@H]4[C@@]5(C)CC[C@H](O)C(C)(C)[C@@H]5CC[C@]43C)[C@@H]2C1 [Oleanolic Acid] | -0.29 | 0.25 | -0.03 | -0.6 | -0.16 | 0.88 | 1.05 | 0.23 | 0.1 | 0.59 | 0.15 | 0.33 | 0.93 | 0.78 | 0.12 | -0.07
COc1ccc(C2CNC(=O)C2)cc1OC1CCCC1 (stereo not drawn) [S- (+)-Rolipram] | 1.36 | -0.3 | -0.9 |  | -0.96 | -0.87 | -0.72 | -0.33 | -1.18 | -0.58 | -1.07 | -0.94 | -0.99 | -1.24 | -1.15 | -0.73
CN1[C@@H]2CC[C@H]1C[C@@H](OC(=O)c1c[nH]c3ccccc13)C2 [Tropisetron] | -1.48 | 1.72 | 1.61 | -0.36 | 0.87 | 1.96 | 2.08 | 0.59 | 0.48 |  | 1.41 | 1.12 | 0.95 | 1.16 | 0.38 | 0.66
Oc1c(Br)cc(Br)c2cccnc12 [Broxyquinoline] | -16.8 | 3.22 | 0.17 | -3.11 | 6.62 | 5.88 | 27.7 | 16.9 |  | 10.5 | 27.1 | 49.4 | 15.8 |  | 44.9 | 
